These results are taken from the supplement of paper PMC7380943.

± gives the standard deviation of the averaged measurements.

In experiment [1] the test system is CLZ3 (HCA2 human fibroblast dual HR-NHEJ reporter). Description: NHEJ repair efficiency (GFP+ cells) relative to control (log10 fold); higher = more non-homologous end joining. The conditions noted are these: 5 µM; doxycycline 0.5 ug/mL.
The test system is the same in experiment [2]. Description: HR repair efficiency (tdTomato+ cells) relative to control (log10 fold); higher = more homologous recombination. The conditions noted are these: 5 µM; doxycycline 0.5 ug/mL.
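Wherever HR repair efficiency (tdTomato+ cells) relative to control is given: compound given one day before doxycycline, which switches on I-SceI endonuclease expression to create double-strand breaks within the integrated reporter.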
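Wherever NHEJ repair efficiency (GFP+ cells) relative to control is given: compound given one day ahead of doxycycline, which switches on I-SceI endonuclease to cut the chromosomally integrated reporter and create DSBs.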

For `CC(C)=CCC[C@](C)(O[C@@H]1O[C@H](CO[C@@H]2OC[C@H](O)[C@H](O)[C@H]2O)[C@@H](O)[C@H](O)[C@H]1O)[C@H]1CC[C@]2(C)[C@@H]1[C@H](O)C[C@@H]1[C@@]3(C)CC[C@H](O[C@@H]4O[C@H](CO)[C@@H](O)[C@H](O)[C@H]4O[C@@H]4O[C@H](CO)[C@@H](O)[C@H](O)[C@H]4O)C(C)(C)[C@@H]3CC[C@]12C` [Ginsenoside Rb2], the “NHEJ repair efficiency (log10)” value in experiment [1] is 0.0156. Moreover, the “HR repair efficiency (log10)” value in experiment [2] amounted to 0.096.
The matching figures for `C[C@H]1[C@H](C)CC[C@]2(C(=O)O)CC[C@]3(C)C(=CC[C@@H]4[C@@]5(C)CC[C@H](O)C(C)(C)[C@@H]5CC[C@]43C)[C@H]12` [Ursolic Acid]: 0.324 and -0.12.
Take `C=C(C)C(=O)Cc1c(OC)ccc2ccc(=O)oc12` [Murrayone]: in experiment [1], the “NHEJ repair efficiency (log10)” value amounted to 0.0921. The “HR repair efficiency (log10)” value in experiment [2] is -0.312.
In the case of `CC(C)=CCC12Oc3cc(O)ccc3C1(O)Oc1cc(O)c([C@H]3C=C(C)C[C@@H](c4ccc(O)cc4O)[C@@H]3C(=O)c3ccc(O)cc3O)c(O)c1C2=O` (stereo not given in full) [Sanggenon D], in experiment [1], the “NHEJ repair efficiency (log10)” value was -0.0219. Besides, the “HR repair efficiency (log10)” value in experiment [2] is -0.176.
As for `O=C(/C=C/c1ccc(O)c2c1[C@H](C(=O)O)[C@@H](c1ccc(O)c(O)c1)O2)O[C@H](Cc1ccc(O)c(O)c1)C(=O)O` [Lithospermic acid], the “NHEJ repair efficiency (log10)” value in experiment [1] stood at 0.072. In addition, in experiment [2], the “HR repair efficiency (log10)” value stood at 0.0325.
On to `C=C1C[C@@]2(O)O[C@@]3(C[C@H]2C(C)C)[C@@H](C)CC[C@@H]13` [Curcumol], for which the “NHEJ repair efficiency (log10)” value in experiment [1] is -0.0784. Moreover, the “HR repair efficiency (log10)” value in experiment [2] amounted to 0.163.
As to `CC(C)(O[C@@H]1O[C@H](CO)[C@@H](O)[C@H](O)[C@H]1O)[C@H]1Cc2cc3ccc(=O)oc3cc2O1` [Nodakenin], in experiment [1], the “NHEJ repair efficiency (log10)” value was -0.0969. Besides, the “HR repair efficiency (log10)” value in experiment [2] came to 0.0112.
Take `CC(/C=C/C=C(\C)C(=O)O[C@@H]1O[C@H](CO[C@@H]2O[C@H](CO)[C@@H](O)[C@H](O)[C@H]2O)[C@@H](O)[C@H](O)[C@H]1O)=C\C=C\C=C(C)\C=C\C=C(/C)C(=O)O[C@@H]1O[C@H](CO[C@@H]2O[C@H](CO)[C@@H](O)[C@H](O)[C@H]2O)[C@@H](O)[C@H](O)[C@H]1O` [Crocin I]: the “NHEJ repair efficiency (log10)” value in experiment [1] was 0.0171. Moreover, the “HR repair efficiency (log10)” value in experiment [2] was determined as 0.076.
Regarding `CC1(C)CC[C@]2(C(=O)O[C@@H]3O[C@H](CO[C@@H]4O[C@H](CO)[C@@H](O)[C@H](O)[C@H]4O)[C@@H](O)[C@H](O)[C@H]3O)CC[C@]3(C)C(=CC[C@@H]4[C@@]5(C)CC[C@H](O[C@@H]6OC[C@H](O)[C@H](O)[C@H]6O)[C@@](C)(CO)[C@@H]5CC[C@]43C)[C@@H]2C1` [Akebiasaponin D], the “NHEJ repair efficiency (log10)” value in experiment [1] is 0.328. Further, the “HR repair efficiency (log10)” value in experiment [2] was -0.29.
On the same counts, the results for `C/C1=C\CC[C@]23O[C@H]2[C@@H](OC3=O)c2c(C)coc2C1` [Linderane] are -0.0245 and 0.0607.
On the same counts, the results for `C/C=C/c1cc(OC)c2c(c1)[C@H](C)[C@@H](c1ccc3c(c1)OCO3)O2` [Licarin B] are 0.0776 and 0.192.
Turning to `O=C(O)C1=CO[C@@H](O[C@@H]2O[C@H](CO)[C@@H](O)[C@H](O)[C@H]2O)[C@@H]2C(CO)=CC[C@H]12` [Geniposidic acid], the “NHEJ repair efficiency (log10)” value in experiment [1] was -0.068. Moreover, the “HR repair efficiency (log10)” value in experiment [2] was -0.00169.
Turning to `O=c1cc(-c2ccc(O)c(O)c2)oc2cc(O)c([C@@H]3O[C@H](CO)[C@@H](O)[C@H](O)[C@H]3O)c(O)c12` [Isoorientin], the “NHEJ repair efficiency (log10)” value in experiment [1] is -0.0953. In addition, in experiment [2], the “HR repair efficiency (log10)” value is 0.00986.
On to `COc1ccc([C@H]2OC[C@H]3[C@@H]2CO[C@H]3c2ccc(O[C@@H]3O[C@H](CO)[C@@H](O)[C@H](O)[C@H]3O)c(OC)c2)cc1OC` [Phillyrin], for which, in experiment [1], the “NHEJ repair efficiency (log10)” value was -0.0633. Besides, the “HR repair efficiency (log10)” value in experiment [2] is -0.0538.
On the same counts, the results for `CC(C)=CCC[C@](C)(O[C@@H]1O[C@H](CO)[C@@H](O)[C@H](O)[C@H]1O)[C@H]1CC[C@]2(C)[C@@H]1[C@H](O)C[C@@H]1[C@@]3(C)CC[C@H](O)C(C)(C)[C@@H]3[C@@H](O[C@@H]3O[C@H](CO)[C@@H](O)[C@H](O)[C@H]3O)C[C@]12C` [Ginsenoside Rg1] are 0.099 and 0.0737.
On the same counts, the results for `COc1cc(/C=C/c2ccc(O)cc2)cc(OC)c1` [Pterostilbene] are 0.127 and 0.242.
Consider `C[C@@H]1O[C@@H](OC[C@H]2O[C@@H](Oc3cc(O)c4c(c3)O[C@H](c3ccc(O)cc3)CC4=O)[C@H](O)[C@@H](O)[C@@H]2O)[C@H](O)[C@H](O)[C@H]1O` [Narirutin], for which, in experiment [1], the “NHEJ repair efficiency (log10)” value stood at 0.00886. Also, the “HR repair efficiency (log10)” value in experiment [2] was -0.053.
On the same counts, the results for `CC1(C)[C@@H](O)CC[C@]2(C)[C@H]3CC=C4[C@@H]5C[C@@]6(C)C[C@H](OC6=O)[C@]5(C)CC[C@@]4(C)[C@]3(C)CC[C@@H]12` [Wilforlide A] are -0.137 and 0.00171.
The matching figures for `CC1(C)C2CCC1(C)C(O)C2` (stereo not given) [Borneol]: 0.0116 ± 0.059 and 0.0372 ± 0.12.
As for `C=C(C)[C@@H]1CC[C@]2(C)CC[C@]3(C)[C@H](CC[C@@H]4[C@@]5(C)CC[C@H](O)C(C)(C)[C@@H]5CC[C@]43C)[C@@H]12` [Lupeol], in experiment [1], the “NHEJ repair efficiency (log10)” value turned out to be 0.0011. Moreover, the “HR repair efficiency (log10)” value in experiment [2] stood at 0.06.
